Screens: PubChem, National Center for Advancing Translational Sciences (NCATS)
A549 tox: kills or reduces viability of A549 cells in Nrf2 counter-screen; Potency, µM (doses to about 46 µM), actives largely listed as inhibitors; A549 ARE-Fluc cells, CellTiter-Fluor viability, 18-24 h; AID 504648; 390,000 tested, 0.16% active
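A549 ARE-Fluc cells in 5% FBS OPTI-MEM, 5000 cells/well, rested 2 h then exposed to compounds in concentration-response for 18-24 h at 37 °C. Viability by CellTiter-Fluor fluorescence (Ex 405/Em 525) after 30 min; luciferase luminescence (BugLite, 15 min, RT) read afterwards.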
ALOX12 inh: inhibitors of human 12S-lipoxygenase ALOX12 | P18054 | purified 12hLO, xylenol orange hydroperoxide absorbance | Potency, µM (doses to about 108 µM), usual class: inhibitors | 580,000 tested, 1.1% active | AID 1671190
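Hydroperoxide product was detected by ferrous iron/xylenol orange as the 573 to 405 nm absorbance ratio. Arachidonic acid at 40 uM (final) was turned over for 30 min at room temperature by 150 nM human 12hLO, pH 7.0 Hepes buffer, after 15 min compound preincubation.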
Nrf2 block: blocks Nrf2 signaling | A549 ARE-Fluc reporter, luciferase luminescence, 18-24 h | Potency, µM (top dose mostly 46 µM), usual class: inhibitors | 360,000 tested, 2.1% active | AID 504444; note: nearly all actives have a fitted effect of over 60% in size
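Two sequential reads on A549 ARE_Fluc cells exposed to compound for 18-24 h: a CellTiter-Fluor fluorescence read for viability, then a luciferase luminescence read for Nrf2/ARE activity.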
LDHA block: inhibitors of human lactate dehydrogenase A | purified LDHA, NADH/diaphorase-resazurin fluorescence; active compounds read low | 480,000 tested, 0.15% active | activity change, % (values are at about 110 or 230 µM); in the data active = activity change below about -30%; inconclusive = mostly about -25% to -30%
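Enzyme activity of human lactate dehydrogenase 5 (2 nM; 0.06 mM NADH, 0.2 mM pyruvate, 5 min, RT) is measured via a resazurin/diaphorase fluorescence readout of residual NADH.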
Nrf2 activator: Nrf2 pathway activation; AREc32 ARE-luciferase reporter (MCF7-derived line), luminescence, 24 h; AID 624171; 410,000 tested, 0.31% active; Potency, µM (doses to about 46.1 µM), hits mostly activators; note: nearly all actives have a fitted effect of over 65% in size
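Each well held 1000 AREc32 cells, which were incubated with compound for 24 hr at 37 deg C after overnight attachment, and ARE reporter activity was quantified by firefly luciferase luminescence.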
mIDH1 inhibitor: human IDH1 R132H inhibition; IDH1-R132H enzyme, NADPH consumption, diaphorase/resazurin fluorescence; Potency, µM (series often up to 76.6 µM), most hits filed as inhibitors; 390,000 tested, 0.093% active; AID 602179; note: nearly all actives have a fitted effect of over 65% in size
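IDH1-R132H (0.5 ug/mL) preincubated 30 min with compound, then NADPH (0.016 mM) and alpha-KG (2 mM) added; 80 min at RT, pH 7.5. Remaining NADPH coupled via diaphorase/resazurin to fluorescence (540/590 nm); concentration-response curves normalized to no-enzyme control.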
Numbers stand for hits; – = inactive; ? = inconclusive; · = not tested or not shown. A selection: hits, their analogues and other compounds. The true share with any hit is near 2.7%. Unless noted, calls come from the whole dose curve; as a rule, active = well fitted curve in the direction sought with a large enough effect; inconclusive = small, poorly fitted or top-dose-only effect, or another doubt; inactive = no such curve, though single readings can be large; an effect the other way counts as inactive or inconclusive.

SMILES	A549 tox	ALOX12 inh	Nrf2 block	LDHA block	Nrf2 activator	mIDH1 inhibitor
Cc1ccc(C)c(-c2nn(CC(=O)Nc3ccccc3)c(=O)c3c2CCCC3)c1	·	–	·	–	·	·
O=C1NCc2ccccc2CC12CCN(Cc1ccc([N+](=O)[O-])cc1)C2 (stereo not given)	·	50.1µM	·	·	·	·
Cc1csc(NC(=O)c2cc(-c3ccco3)nc3ccccc23)n1	–	25µM	–	–	4µM	–
COc1cc(/C=C/c2nc(C#N)c(N(C)C)o2)cc(OC)c1OC	·	?	·	–	·	·
CC(C(=O)Nc1ccc(C(F)(F)F)cc1)N(C)C (stereo not given)	·	–	·	–	·	·
CCN(c1ccccc1)S(=O)(=O)c1ccc(N2CCN(c3ccc(O)cc3)CC2)nc1	–	20µM	?	–	–	–
Cc1noc(NC(=O)c2c(-c3c(Cl)cccc3Cl)noc2C)c1[N+](=O)[O-]	–	?	15µM	–	–	–
C=C(CCCN(Cc1ccccc1)Cc1ccccc1)C(=O)OCC	·	–	·	–	·	·
COc1ccccc1CNC(=O)Cc1nn(C)c(=O)c2ccccc12	·	–	·	–	·	·
COc1ccc2c(C)c(CCC(=O)N3CCCC3)c(=O)oc2c1	·	–	·	–	·	·
CN(C)c1ccc(CN2CC[C@H](c3nc4ccc(C(F)(F)F)cc4[nH]3)C2)cc1	·	–	·	·	·	·
O=C(O)/C=C/c1ccc(-c2ccccc2F)o1	·	?	·	–	·	·
CC(C)(C)OC(=O)N1CCC(c2nnc(SCc3ccccc3F)o2)CC1	?	–	20.6µM	–	–	–
Cc1ccc(-c2nnc(Nc3cccc(O)c3)c3ccccc23)cc1S(=O)(=O)N1CCOCC1	?	–	16µM	–	–	–
Cc1c(C)c2ccc(OCC(=O)Nc3ccccc3)c(C)c2oc1=O	·	?	·	–	·	·
COc1cc(Cl)cc(C(c2c(C(=O)O)[nH]c3ccccc23)c2c(C(=O)O)[nH]c3ccccc23)c1O	–	16µM	?	–	–	–
COc1ccc(C(=O)N2CCN(c3nc4ccccc4o3)CC2)cc1OC	–	–	18µM	–	–	–
O=c1c2cn[nH]c2[nH]c(=S)n1-c1ccccc1	–	6.3µM	–	–	–	–
COc1ccc(-c2noc(NCCc3ccc(Cl)cc3)n2)cc1	·	?	·	–	·	·
O=C(/C=C/c1cccc(O)c1)c1ccc(N2CCOCC2)cc1	–	–	–	–	14.1µM	–
COc1cccc([C@H]2Nc3ccc(S(=O)(=O)Nc4cc(C)ccc4C)cc3[C@H]3C=CC[C@H]32)c1	–	–	?	–	–	–
Cc1ccc(C(=O)C(C(=O)/C=C/c2ccccc2)=C2SCCCS2)cc1	?	?	26µM	–	–	–
O=C(COc1ccccc1)OCC(=O)c1ccc2c(c1)OCO2	·	?	·	–	·	·
CCC(=O)Nc1c(-c2cc(=O)oc3cc(C)c(Cl)cc23)oc2ccccc12	·	–	·	–	·	·
Cn1cc(S(=O)(=O)N2CCC(C(=O)Nc3ccc(OC(F)F)cc3)CC2)cc1C(N)=O	·	–	·	–	·	·
SMILES	A549 tox	ALOX12 inh	Nrf2 block	LDHA block	Nrf2 activator	mIDH1 inhibitor
Cc1[nH]n(-c2ccccc2)c(=O)c1/C=N/Nc1nncc(-c2ccccc2)n1	–	16µM	?	–	–	–
Cn1nnnc1Sc1ncnc2scc(-c3ccc([N+](=O)[O-])cc3)c12	?	–	18µM	–	?	·
COc1ccc(Cc2nc3c4c(C)c(C)n(C5CCCCC5)c4ncn3n2)cc1OC	·	–	·	–	·	·
Cc1ccc(/C=N/Nc2nncc(-c3ccccc3)n2)o1	–	–	–	–	–	–
CCCCCn1nc(C(=O)NCc2ccccc2F)c2ccccc2c1=O	·	–	·	–	·	·
COc1ccc(NC(=O)c2cc(-c3ccccc3O)on2)cc1OC	·	0.63µM	·	–	·	·
C1CCN(CC2CCCN2)CC1 (stereo not given)	·	?	·	–	·	·
CC1=NN(c2ccccc2)C(=O)C1C(=O)c1ccc(Cl)cc1 (stereo not given)	?	–	18.4µM	–	–	–
Cc1cc(S(=O)(=O)c2ccc([N+](=O)[O-])cn2)ccc1Br	–	–	?	–	12.6µM	–
CC1(C)Cc2c(C#N)c(N3CCN(C(=O)c4ccco4)CC3)nc(-c3ccco3)c2CS1	–	–	?	–	–	–
CC(C)C(=O)Nc1nnc(-c2ccco2)s1	–	–	–	–	10µM	–
O=C(CNc1cccc(S(=O)(=O)N2CCCC2)c1)Nc1cccc(Br)c1	–	?	20.6µM	–	–	–
